Results published in PubChem BioAssay (Tox21).
Inconclusive results are not listed. A call without a number means that no potency is given here. Activity calls are given as the source filed them. Calls follow the shape of the full dose curve.

What was measured:
[1] = target: Acetylcholinesterase (Homo sapiens) (UniProt P22303); assay: Acetylcholinesterase (AChE) small molecule antagonists: colormetric cell-based qHTS assay (AID 1347395); also: nearly all actives have a fitted effect of over 30% in size; also: potency is read from the fitted curve at half-maximal effect
Procedure, shortened: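 Endogenous AChE of human neuroblastoma SH-SY5Y cells was measured with an Ellman-type DTNB/acetylthiocholine mix. Compound pretreatment lasted 30 min at 37 C; substrate reaction ran 90 min at 37 C.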

[2] = target: Acetylcholinesterase (Homo sapiens) (UniProt P22303); assay: Acetylcholinesterase (AChE) small molecule antagonists: enzyme-based qHTS assay (AID 1347397); details: Potency: AChE enzyme activity inhibition; outcome: AChE enzyme activity inhibition; also: nearly all actives have a fitted effect of over 55% in size; also: potency is read from the fitted curve at half-maximal effect
Procedure, shortened: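 Recombinant human AChE (50 mU/mL) preincubated with compound 30 min at room temperature; acetylthiocholine plus DTNB then added, and thiocholine formation read colorimetrically after 10 min at room temperature. DMSO served as vehicle control.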

[3] = target: Acetylcholinesterase (Homo sapiens) (UniProt P22303); assay: Acetylcholinesterase (AChE) small molecule antagonists: enzyme-based qHTS assay with human liver microsomes (AID 1347399); details: Potency: qHTS inhibition; outcome: qHTS inhibition; also: nearly all actives have a fitted effect of over 60% in size
Procedure, shortened: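 Recombinant human AChE (50 mU/mL in the enzyme mix) and human liver microsomes (0.25 mg/mL final) were preincubated with compound and NADPH (0.25 mg/mL final) for 30 min at 37 C. Acetylthiocholine/DTNB was then added; thiocholine was read colorimetrically after 10 min at room temperature.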

Sequence of Acetylcholinesterase (Homo sapiens) (P22303 whole entry, looked up): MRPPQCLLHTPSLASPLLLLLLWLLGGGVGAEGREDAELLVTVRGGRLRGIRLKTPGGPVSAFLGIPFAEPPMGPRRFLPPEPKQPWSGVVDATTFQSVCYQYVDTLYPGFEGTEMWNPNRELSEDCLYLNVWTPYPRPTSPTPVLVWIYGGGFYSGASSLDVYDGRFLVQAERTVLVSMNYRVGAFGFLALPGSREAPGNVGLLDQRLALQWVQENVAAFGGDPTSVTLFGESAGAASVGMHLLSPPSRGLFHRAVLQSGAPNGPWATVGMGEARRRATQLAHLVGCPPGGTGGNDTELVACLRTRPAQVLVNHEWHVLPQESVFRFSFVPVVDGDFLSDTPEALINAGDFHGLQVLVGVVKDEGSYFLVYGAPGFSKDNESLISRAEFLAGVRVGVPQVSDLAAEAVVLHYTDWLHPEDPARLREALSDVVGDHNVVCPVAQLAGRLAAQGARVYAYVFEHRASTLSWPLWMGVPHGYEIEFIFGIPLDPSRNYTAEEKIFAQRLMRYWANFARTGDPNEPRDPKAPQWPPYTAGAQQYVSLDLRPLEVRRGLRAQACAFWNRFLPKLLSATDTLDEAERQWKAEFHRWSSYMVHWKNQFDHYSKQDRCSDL

Compound	Potency [1]	Potency [2]	Potency [3]	outcome [2]	outcome [3]	outcome [1]
CCC(=O)Oc1ccc2c(c1)CC[C@@H]1[C@@H]2CC[C@@]2(C)[C@H]1C[C@@H](OC(=O)CC)[C@@H]2OC(=O)CC	inactive	inactive	inactive			
CC(C)(C)NSc1nc2ccccc2s1	inactive	inactive	inactive			
CN1CC(=O)N2[C@H](c3ccc4c(c3)OCO4)c3[nH]c4ccccc4c3C[C@@H]2C1=O	27.5 µM (active)	inactive	inactive			
NCc1cccc(C2CCN(C(=O)c3ccc(C#Cc4ccccc4F)o3)CC2)c1	inactive	79.6 µM (active)	inactive			
ON=C1CCCC1	inactive	inactive	inactive			
CC(C)COCC(CN(Cc1ccccc1)c1ccccc1)N1CCCC1 (centres undefined)	inactive	inactive	inactive			
OCc1cc(C(O)CNCCCCCCOCCCCc2ccccc2)ccc1O (centres undefined)	inactive	inactive	inactive			
CCCCCCCCOCCCN	inactive	inactive	inactive			
CCCC(C(=O)OCCN(CC)CC)(c1ccccc1)c1ccccc1	inactive	inactive	inactive			
O=[N+]([O-])c1ccc(O/N=C/c2cc(Br)c(O)c(Br)c2)c([N+](=O)[O-])c1	inactive	inactive	inactive			
CCN(CC)CCOc1ccccc1C(=O)CCc1ccccc1	inactive	inactive	inactive			
CCNC(=O)C1CC(C)CCC1C(C)C (centres undefined)	inactive	inactive	inactive			
N=C(N)c1ccc2cc(OC(=O)c3ccc(N=C(N)N)cc3)ccc2c1	27.5 µM (active)			inactive	inactive	
C=CCn1cc[n+](C)c1	inactive	inactive	inactive			
CN(C)CCOC(c1ccc(Cl)cc1)c1ccccn1 (centres undefined)	inactive	inactive	inactive			
CC(=O)OCC(=O)[C@@]1(O)CC[C@H]2[C@@H]3CCC4=CC(=O)C=C[C@]4(C)[C@@]3(F)[C@@H](O)C[C@@]21C	inactive	inactive	inactive			
CC1=C(/C=C/C(C)=C/C=C/C(C)=C/C=O)C(C)(C)CCC1	inactive	inactive	inactive			
CCO[C@@H]1O[C@H](C(COCc2ccccc2)OCc2ccccc2)[C@H](OCc2ccccc2)[C@H]1O (some centres undefined)	inactive	inactive	inactive			
CC[C@@]1(O)C(=O)OCc2c1cc1n(c2=O)Cc2c-1nc1ccccc1c2/C=N/OC(C)(C)C	inactive	inactive	inactive			

Compound	Potency [1]	Potency [2]	Potency [3]	outcome [2]	outcome [3]	outcome [1]
CCOC(=O)Nc1ccc(NCc2ccc(F)cc2)nc1N	inactive	inactive	inactive			
CC(CN)CC(C)(C)CCN (centres undefined)	inactive	inactive	inactive			
O=C(Nc1ccc2c(O)c(N=Nc3ccc(N=Nc4ccc(S(=O)(=O)O)cc4)cc3)c(S(=O)(=O)O)cc2c1)c1ccccc1	inactive	inactive	inactive			
CCN(CC)CCOCCOC(=O)C1(c2ccccc2)CCCC1	inactive	inactive	inactive			
CN(C/C=C/c1ccccc1)Cc1cccc2ccccc12				inactive	inactive	inactive
Cc1ccc(N)cc1S(=O)(=O)O	inactive	inactive	inactive			
CCN(CC)C(=O)c1cc(S(=O)(=O)Cc2ccccc2)c(N2CCC(c3ccccc3)CC2)cc1N(CC)CCN(C)C	inactive	inactive	inactive			
CC1(C)CCC(C)(C)c2cc(NC(=O)c3ccc(C(=O)O)cc3)ccc21	inactive	inactive	inactive			
COc1ccc2cc(C=O)ccc2c1	inactive	inactive	inactive			
CCCCCCCCCCCCCCN(CCO)CCO	inactive	inactive	inactive			
CNC(=O)c1ccccc1Sc1ccc2c(/C=C/c3ccccn3)n[nH]c2c1	inactive	inactive	inactive			
CC(C)c1ccc2oc3nc(N)c(C(=O)O)cc3c(=O)c2c1	inactive	inactive	inactive			
C=CC(=O)NC(C)(C)C	inactive	inactive	inactive			
CN(C)CC/C=C1\c2ccccc2Sc2ccc(Cl)cc21	inactive	inactive	inactive			
C1CCC2(CCCCO2)OC1	inactive	inactive	inactive			
CC(=O)Nc1ccccc1C	inactive	inactive	inactive			
[O-][n+]1cccc(CO)c1	inactive	inactive	inactive			
O=C1NC(=O)c2cccc3cccc1c23	39.9 µM (active)	inactive	inactive			
CC1=C(/C=C/C(C)=C\C=C\C(C)=C\C(=O)O)C(C)(C)CCC1	inactive	inactive	inactive			
